An excerpt weighted towards active compounds, which were near 11% of everything screened.
IL-1B inflam inh: qHTS for Inhibitors of Inflammasome Signaling: IL-1-beta AlphaLISA Primary Screen. AID 743279, 2014. hit rate 4.7% among 360,000. activity change, % at 57.5 µM. THP-1 LPS/ATP IL-1B secretion, AlphaLISA, 16 h; active compounds read low; in the data active = activity change below about -50%; inconclusive = mostly about -30% to -49%; also: % is scaled to controls: 0 for no effect and ±100 for the full control effect
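THP-1 cells pretreated 1 hr with compounds (up to 57.5 uM final), then stimulated with LPS (250 ng/mL final) plus ATP (1.25 mM final); secreted IL-1B measured by AlphaLISA after 16 hr, decreased signal indicating inhibition.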
RORgamma inh: qHTS for inhibitors of ROR gamma transcriptional activity; Nuclear receptor ROR-gamma (Mus musculus), P51450; Drosophila S2 Gal4-RORgamma UAS-luciferase reporter, 20 h; Potency, µM (highest dose often 53.6 µM), for inactives: at the top dose activity change, negative = inhibition, actives largely listed as inhibitors; hit rate 5.4% among 310,000; AID 2551, 2010; also: potency is read from the fitted curve at half-maximal effect; % is scaled to controls: 0 for no effect and ±100 for the full control effect; nearly all actives have a fitted effect of over 60% in size
Target sequence (P51450 whole entry, looked up, the tested form may be a part): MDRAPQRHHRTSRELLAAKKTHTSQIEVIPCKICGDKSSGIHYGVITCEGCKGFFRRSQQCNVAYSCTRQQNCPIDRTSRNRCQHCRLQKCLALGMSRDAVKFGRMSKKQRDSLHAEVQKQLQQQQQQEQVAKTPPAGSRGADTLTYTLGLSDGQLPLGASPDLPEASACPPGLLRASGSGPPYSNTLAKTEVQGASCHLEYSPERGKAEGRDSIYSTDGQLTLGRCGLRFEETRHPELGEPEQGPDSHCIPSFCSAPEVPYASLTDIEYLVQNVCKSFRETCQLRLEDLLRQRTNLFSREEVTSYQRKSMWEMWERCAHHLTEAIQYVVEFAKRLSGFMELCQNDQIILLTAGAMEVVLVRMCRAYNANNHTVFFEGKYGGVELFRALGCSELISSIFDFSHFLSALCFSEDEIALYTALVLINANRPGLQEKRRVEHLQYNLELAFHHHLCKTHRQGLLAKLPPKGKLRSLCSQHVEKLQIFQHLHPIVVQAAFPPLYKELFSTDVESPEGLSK
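Stable Schneider cell line, Gal4 DNA-binding domain fused to ROR gamma, UAS-luciferase. Cmpd 1 hr RT → CuSO4 700 uM final → 20 hr RT → luciferase reagent 10 min → luminescence.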
SW480 rerep: A quantitative high throughput screen for small molecules that induce DNA re-replication in SW480 colon adenocarcinoma cells; Potency, µM (top dose mostly 46.1 µM), inactives show top-dose re-replication activation, usual class: activators; SW480 DNA re-replication, Hoechst DNA content imaging, 48 h; hit rate 1.8% among 340,000; also: potency is read from the fitted curve at half-maximal effect; % of control where 0% means no effect; nearly all actives have a fitted effect of over 55% in size
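Treated cells incubate 48 hr (37 C, 5% CO2), are stained 40 min with Hoechst, and nuclear fluorescence is enumerated; a rise in nuclei with high DNA signal marks re-replication.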
VP16 counter: VP16 counterscreen qHTS for inhibitors of ROR gamma transcriptional activity; AID 2546, 2010; Drosophila S2 Gal4-VP16 UAS-luciferase, luminescence, 20 h; Potency, µM (titrated, usually from 53.6 µM), without a hit: top-dose activity, negative = inhibition, hits mostly inhibitors; hit rate 3.5% among 310,000;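 also: Gal4-VP16 expression switched on by copper sulfate through the metallothionein promoter; potency is read from the fitted curve at half-maximal effect; % is scaled to controls: 0 for no effect and ±100 for the full control effect; nearly all actives have a fitted effect of over 50% in size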
MCF10A rereplic: A quantitative high throughput screen for small molecules that induce DNA re-replication in MCF 10a normal breast cells | hit rate 2.9% among 350,000 | Potency, µM (doses to about 46.1 µM), for the others: at the highest dose activity, positive = re-replication, most hits filed as activators | MCF 10A DNA re-replication, Hoechst nuclear intensity, 48 h; also: potency is read from the fitted curve at half-maximal effect; % of control where 0% means no effect; nearly all actives have a fitted effect of over 50% in size
* = called active by the depositor; ? = inconclusive; · = not tested or not shown; [ ] = another dose, or the depositor's remark. Unless noted, calls follow the shape of the dose curve; as a rule, active = well fitted curve in the direction sought with a large enough effect; inconclusive = small, poorly fitted or top-dose-only effect, or another doubt; inactive = no such curve, though single readings can be large; an effect the other way counts as inactive or inconclusive.

SMILES | IL-1B inflam inh | RORgamma inh | SW480 rerep | VP16 counter | MCF10A rereplic
O=C(CSc1cccc2cccnc12)OCC(=O)c1ccc(Br)cc1 | 13 | -43% | -2% | -9% | ?
CCOC(=O)N/N=C1/C[C@@H](O)[C@@H](O)[C@@H]2[C@@H]3C(=O)N([C@@H](C)c4ccccc4)C(=O)[C@H]3CC[C@H]12 | · | 4%[10 µM] | · | -14%[10 µM] | ·
CC(=O)NCCNc1nc(-c2cccc(C#N)c2)nc2ccccc12 | · | 13% | · | 1% | ·
COc1c(Cl)cc(C(=O)O)cc1Cl | 28 | · | 0% | · | -4%
COc1ccc(NS(=O)(=O)c2cccc(C(=O)N/N=C/c3cccs3)c2)cc1 | 0 | -11% | 24% | -18% | 19%
COCC(=O)Nc1ccc(C)c(Cl)c1 | 49 | -4% | -11% | 3% | 0%
CCNc1nc(CC)nc2c1oc1ccccc12 | -2 | -29% | -7% | 2% | 13%
CC(C)Nc1ncnc2c1ncn2[C@H]1CN(Cc2ccc3c(c2)OCO3)C[C@@H](CO)O1 | 3 | · | · | · | ·
Cc1cc(Br)ccc1OCCCCNCCO | -30 | -1% | -1% | 1% | 7%
CC(C)CCCC(C)C1CCC2C3CC=C4CC(O)CCC4(C)C3CCC12C (configuration not stated) | · | 9% | · | 1% | ·
CN(C)CCCN(C(=O)C1COc2ccccc2O1)c1nc2ccc(F)cc2s1 (configuration not stated) | -10 | 0% | -6% | 0% | 23%
O=C(NC12CC3CC(CC(C3)C1)C2)c1cnccn1 | 14 | -1% | 0% | -8% | 3%
O=C(NCCCNC(=O)c1cc(Cl)ccc1Cl)c1ccccn1 | -13 | 9% | -5% | -2% | 0%
C=C1C(=O)O[C@H]2C1CC[C@@](C)(O)C13C=CC(C)(C21)C1(C3)C(=O)O[C@@H]2C3C(C)=CCC3[C@](C)(O)C[C@H](OC(C)=O)C21 (some centres not stated) | -94* | 13% | ? | 20% | ?
O=C(CCSc1ccc(Cl)c(Cl)c1)NC12CC3CC(CC(C3)C1)C2 | -4 | ? | ? | 2% | 18µM*
O=C(NC(=S)Nc1ccc(CN2CCOCC2)cc1)c1cccc(F)c1 | -11 | · | -6% | · | 2%
Cc1cc(NC(=O)CSc2nc(-c3cccs3)cc(C(F)(F)F)n2)no1 | 28 | -38% | 2% | -6% | -6%
COc1cc2c(cc1OC)CC(C(=O)NCc1ccccc1)NC2 (configuration not stated) | 4 | -7% | -6% | 2% | 3%
CCOc1cc2c(c3c1C(c1ccccc1)N(S(=O)(=O)c1ccc(C)cc1)C3)C(=O)C=CC2=O (configuration not stated) | -118* | · | · | · | ·
O=C1CS/C(=N/N=C2C3CC4CC(C3)CC2C4)N1 | 14 | 4.5µM* | -6% | 3.2µM* | -4%
O=C(CN1C(=O)/C(=C/c2ccccc2F)SC1=S)NC1C=CS(=O)(=O)C1 (configuration not stated) | -50* | 38% | -3% | -9% | 8%
O=C(N1CCN(c2ccccn2)CC1)N1c2ccccc2Sc2ccccc21 | 34 | 10% | 0.65µM* | -24% | ?
O=[N+]([O-])c1cc(-c2ncccn2)c([N+](=O)[O-])s1 | -86* | 4µM* | 21µM* | 7.1µM* | 7.3µM*
NNC(=O)c1sc2nc(N3CCOCC3)c3c(c2c1N)CCCC3 | -12 | -16% | 16µM* | 12% | 21µM*
CCn1ccnc1CN(C)Cc1nc(-c2ccccc2)no1 | 9 | ? | 9%[1.84 µM] | ? | ?
SMILES | IL-1B inflam inh | RORgamma inh | SW480 rerep | VP16 counter | MCF10A rereplic
CN1/C(=C\C=C(C#N)C#N)C(C)(C)c2ccccc21 | 19 | -1% | -6% | 3% | -8%
O=c1[nH]c2cc(Cl)c(O)cc2o1 | · | 40% | · | -1% | ·
CCOC(=O)c1c(NC(=O)C[n+]2ccc(Cc3ccccc3)cc2)sc(C)c1C | -74* | ? | -5% | ? | ?
C/C(CCC(=O)OC[C@@H]1O[C@H](C#Cc2ccccc2)C=C[C@@H]1Oc1ccc(C)cc1)=N/O[C@@H](C)c1cn([C@H](CO)Cc2ccccc2)nn1 | · | -5%[10 µM] | · | -3%[10 µM] | ·
CCSc1nsc(NC(=O)Nc2cccc(OC)c2)n1 | -97* | 18%[1.91 µM] | 24% | -14% | 2%
S=c1[nH]nc(-c2cc(-c3ccsc3)n[nH]2)n1-c1cccc2ccccc12 | 0 | ? | -9% | -1% | 1%
Cc1ccccc1N=Nc1c(C)[nH]n(C(N)=S)c1=O | 0 | 0.4µM* | 2% | 1µM* | 28%
O=C(Nc1ccc(Br)c(C(F)(F)F)c1)c1ccc(C(F)(F)F)cc1 | · | ? | ? | ? | 15µM*
Fc1ccccc1-n1cc(-c2ccccc2)[nH]c1=S | -14 | 2.5µM* | -4% | 16µM* | 0%
CN(C)CCCN(C(=O)C1=COCCO1)c1nc2ccc(Br)cc2s1 | -68* | 0% | 23% | -15% | 14%
O=C(CNc1ccccc1)N/N=C/c1c(O)ccc2ccccc12 | 216 | 1.6µM* | ? | 2.8µM* | ?
COc1ccc(/C=C/C(=O)NC2CCS(=O)(=O)C2)cc1 (configuration not stated) | -2 | · | -1% | · | 0%
Cc1ccc(-c2csc(/C=C3\SC(C)C(=O)N3CC(=O)Nc3ccccc3F)n2)cc1 (configuration not stated) | 0 | -19% | -3% | -12% | 18µM*
CC(C)(C)c1ccc2c(c1)OC(C(=O)N/N=C\c1ccc(-c3cccc(C(=O)O)c3)o1)CO2 (configuration not stated) | -3 | 27% | -6% | -3% | 11%
O=C(c1cnc(-c2ccccc2)s1)c1ccc(Cl)cc1Cl | 2 | -1% | 2% | -20% | 17%
CNC(=O)NC(=O)CSc1ccc(S(=O)(=O)N(C)C2CCCCC2)cn1 | 21 | · | 0% | · | 15%
COc1ccc(-c2csc(NC(=O)CCS(=O)(=O)c3ccccc3)n2)c(OC)c1 | -88* | ? | ? | -5% | ?
NC(CCC(=O)N[C@@H](CS)C(=O)NCC(=O)O)C(=O)O (some centres not stated) | · | -16% | 18% | -2% | -1%
Cc1cccc(C2c3[nH]c4ccccc4c3CCN2C(=O)c2ocnc2C)n1 (configuration not stated) | 8 | -13% | -2% | -1% | 2%
O=S(=O)(Nc1cccc(-c2ccc(N3CCCCCC3)nn2)c1)c1ccc(F)cc1 | ? | 19% | ? | -13% | 15µM*
CN(C)/C=C/C(=O)c1ccc(F)cc1 | -8 | 15% | -13% | -3% | 18µM*
COc1ccccc1C(=O)NNC(=O)c1nn(Cc2ccccc2)c(=O)c2ccccc12 | 44 | 6.3µM* | ? | ? | 9%
CCNC(=S)N(CCc1c(C)[nH]c2ccc(Cl)cc12)Cc1cccnc1 | -87* | -6% | 2% | 4% | ?
